Active and inactive are the calls of the source. How the source made its calls: active means hit-call score of the fitted dose curve at least 0.9, where 1 is the maximum; inactive means score below 0.9.
Test: CCTE_Harrill_HTTr_Apoptosis_MCF7: CCTE's 6-hour Apoptosis Assessment for the High-Throughput Transcriptomics (HTTr) Platform, in MCF-7 cells cultured in DMEM + 10% fetal bovine serum, Harrill Lab (AID 2284011)
Excerpt: This is a cell-based assay that evaluates apoptosis using high content imaging to evaluate activation of caspase-3/7 using the CellEvent Caspase 3/7 Green detection reagent in 384-well format.One of seven assay components measured from the CCTE_Harrill_HTTr_Apoptosis assay. This was part of a full screening experiment. This is a cell-based assay that evaluates apoptosis in MCF-7 cells cultured in DMEM + 10% fetal bovine serum. High content imaging is used to evaluate activation of caspase-3/7 using the CellEvent Caspase 3/7 Green detection reagent. Measurements are taken at 6 hours after chemical dosing in 384-well format.The assay component endpoint CCTE_Harrill_HTTr_Apoptosis_MCF7 was analyzed with bidirectional fitting relation to DMSO as the negative control and baseline of activity. Using a type of viability reporter, gain-of-signal activity can be used to evaluate activation of caspase-3/7 using the CellEvent Caspase 3/7 Green detection reagent to understand changes in apoptosis. To generalize the intended target to other relatable targets, this assay endpoint is annotated to cell cycle, where the subfamily is apoptosis.
Chemicals were tested in MCF7 cells in an eight point dilution series with a six hour exposure duration.

SMILES | outcome
COCCOC(C)=O | inactive
O=c1[nH]c2c(c(=O)n1C1CCCCC1)CCC2 | inactive
C=CCN(CC=C)C(=O)C(Cl)Cl | inactive
O=C(O)CCCc1ccc(N(CCCl)CCCl)cc1 | inactive
CCOC(=O)NC(=S)Nc1ccccc1NC(=S)NC(=O)OCC | inactive
O=[N+]([O-])c1ccc(Cl)cc1 | inactive
N#Cc1sc2c(=O)c3ccccc3c(=O)c=2sc1C#N | inactive
CC(C)CCCCCCCOC(=O)c1ccccc1C(=O)OCCCCCCCC(C)C | inactive
[Cl-].[Cl-].[Cl-].[Gd+3] | inactive
COc1cccc2c1cc([N+](=O)[O-])c1c(C(=O)O)cc3c(c12)OCO3 | inactive
O=C=Nc1ccccc1 | inactive
CCc1cc(C)cc(CC)c1-c1c(OC(=O)C(C)(C)C)n2n(c1=O)CCOCC2 | inactive
Cl/C=C\CCl | inactive
CN(C)N | inactive
CC(C)(C)C(=O)CCl | inactive
CC(N)=S | inactive
CCCCc1c(C)nc(NCC)nc1OS(=O)(=O)N(C)C | inactive
O=P1(NCCCl)OCCCN1CCCl (stereo not given) | inactive
N#Cc1cc(I)c(O)c(I)c1 | inactive
Cc1cccc2sc3nncn3c12 | inactive

SMILES | outcome
COc1ccc2c3c1O[C@H]1[C@@H](O)C=C[C@H]4[C@@H](C2)N(C)CC[C@@]341 | inactive
FC(F)(F)c1ccc(OCCCOc2c(Cl)cc(OCC=C(Cl)Cl)cc2Cl)nc1 | inactive
C=COCCCl | inactive
Cc1ccc2cc(C)ccc2c1 | inactive
COc1ccc(CO)cc1 | inactive
Oc1cc(Cl)ccc1Cl | inactive
Oc1ccc(Cl)cc1 | inactive
OC(Cn1cncn1)(c1ccc(F)cc1)c1ccccc1F (stereo not given) | inactive
CNC(=O)ON=C(CSC)C(C)(C)C | inactive
CC(Cc1ccc(C(C)(C)C)cc1)CN1C[C@@H](C)O[C@@H](C)C1 (stereo not given in full) | inactive
CCOC(=O)COc1ccc(Cl)cc1Cl | inactive
CC1(C)[C@H](C(=O)O[C@H](C#N)c2cccc(Oc3ccccc3)c2)[C@@H]1C=C(Br)Br | inactive
CCCCC(CC)COC(=O)c1cc(Br)c(Br)c(Br)c1Br (stereo not given) | inactive
CCCCc1c(C)nc(NCC)[nH]c1=O | inactive
O=S1OC[C@@H]2[C@H](CO1)[C@]1(Cl)C(Cl)=C(Cl)[C@]2(Cl)C1(Cl)Cl (stereo not given in full) | inactive
CCC[N+](=O)[O-] | inactive
c1cc[n+]2c(c1)-c1cccc[n+]1CC2 | inactive
COc1cccc([C@@]2(O)CCCC[C@@H]2CN(C)C)c1 | inactive
O=S(=O)(O)O | inactive
[O-][Cl+3]([O-])([O-])O | inactive

Source: PubChem BioAssay (EPA / NIEHS)
